Values joined by “and” are separate entries in the source; they are usually repeats but may differ in a detail not shown here. Equal values may be shown once. Values without a mark were called inactive. Records with an inconclusive call do not appear. A call without a number means that no potency is given here. Active and inactive are the calls of the source. Unless noted, the call rests on the fitted dose curve; in most records, active means well fitted curve in the direction sought with a large enough effect; inconclusive means small, poorly fitted or top-dose-only effect, or another doubt; inactive means no such curve, though single readings can be large; an effect the other way counts as inactive or inconclusive.
What was measured:
[1] = Cellular Toxicity (caspase-3) HUV-EC-C (AID 656)
Method in brief: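 Read-out: luminescence proportional to caspase 3/7 activity, measured 20 min after adding Caspase-Glo 3/7 reagent. Cells (HUV-EC-C) had received compound for 16 hr at 37°C. Increases relative to DMSO and 100 uM tamoxifen gave concentration-response AC50 values.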

[2] = Cellular Toxicity (caspase-3) SHSY5Y (AID 657)
Method in brief: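 Cells plated and incubated 5 h at 37 °C, dosed over a concentration range, incubated 16 h, then given Caspase-Glo 3/7 reagent for 1 h at room temperature before luminescence reading. Staurosporine (10 uM) defined full stimulation.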

[3] = Cellular Toxicity (caspase-3) H-4-II-E (AID 663); settings: Potency: caspase-3 activation;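 further: cells exposed to compound for 16 hr before readout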
Method in brief: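 H-4-II-E rat hepatoma, 1500 cells/well, 5 hr settle at 37 °C; compound 16 hr, 37 °C, complete medium; Caspase-Glo 3/7, 20 min RT; luminescence. DMSO = 0%, 100 uM tamoxifen = 100%; Hill-equation AC50.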

[4] = MultiTox-Fluor Cytotoxicity Assay - LYMP1-001 - Dead Cells (AID 946)
Method in brief: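 AC50 from Hill fit of concentration-response; data normalized to DMSO (basal) and 15 uM tetraoctylammonium bromide (100%). LYMP1-001 lymphoblastoid cells, 2500/well, 16 hr compound at 37 C; dead-cell protease fluorescence, Ex/Em 485/520.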

[5] = Cell Viability - LYMP1-002 - Assay at 16 hr (AID 948)
Method in brief: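 Acute cytotoxicity is scored as a concentration-dependent fall in intracellular ATP in a human lymphoblastoid line (LYMP1-002) after 16 hr compound exposure at 37 C, measured by luciferase luminescence.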

[6] = MultiTox-Fluor Cytotoxicity Assay - LYMP1-003 - Live Cells (AID 962);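 further: cytotoxic hits lower the live-cell protease signal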
Method in brief: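 Live-cell protease activity (GF-AFC substrate, 405/510 nm, 60 min at room temperature) after 16 h, 37 C compound exposure of human lymphoblastoid LYMP1-003 cells; concentration-response fitted to the Hill equation for AC50.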

[7] = Cell Viability - LYMP1-003 - Assay at 24 hr (AID 963)
Method in brief: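 Concentration-response qHTS: ATP loss measured by CellTiter-Glo luminescence after 24 h compound exposure at 37 C. Cells were LYMP1-003 human lymphoblastoid, 2500 per well. AC50 derived via standard Hill equation modeling.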

[8] = Cell Viability - LYMP1-003 - Assay at 40 hr (AID 964); further: nearly all actives have a fitted effect of over 60% in size
Method in brief: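 Viability is taken as cellular ATP, read by CellTiter-Glo luminescence after 40 h of compound exposure at 37 C. Cells: human lymphoblastoid line LYMP1-003 at 2500/well; AC50 values derived by Hill-equation fitting of concentration-response data.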

[9] = Cell Viability - LYMP2-011 (AID 969); further: nearly all actives have a fitted effect of over 60% in size
Method in brief: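 Cytotoxicity qHTS with ATP content as read-out: lymphoblastoid cells (2500/well) exposed to compound for 24 h at 37 C, then luciferase luminescence measured. Concentration-response data fitted with the standard Hill equation to give AC50.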

[10] = Cell Viability - LYMP2-021 (AID 974); further: nearly all actives have a fitted effect of over 55% in size
Method in brief: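 AC50 values come from Hill-equation fits to CellTiter-Glo luminescence (ATP content), read after 24 hour compound exposure at 37 C of 2500 LYMP2-021 lymphoblastoid cells/well; tetraoctylammonium bromide as positive control.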

[11] = Cell Viability - LYMP2-023 (AID 975);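 further: cellular ATP measured by luciferase luminescence as viability proxy; nearly all actives have a fitted effect of over 55% in size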
Method in brief: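 Intracellular ATP, read by CellTiter-Glo luminescence, reports viability after 24 hr compound exposure at 37 C. 2500 lymphoblastoid cells/well (LYMP2-023) seeded 5 hr beforehand; Hill fits give AC50; positive control tetraoctylammonium bromide.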

[12] = Cell Viability - LYMP2-010 (AID 981); further: nearly all actives have a fitted effect of over 55% in size
Method in brief: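 CellTiter-Glo ATP luminescence measured cytotoxicity after 24 h compound exposure at 37 C. LYMP2-010 cells were seeded at 2500/well, with tetraoctylammonium bromide as control; concentration-response curves gave AC50 values by the Hill equation.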

[13] = Cell Viability - LYMP2-014 (AID 983); further: nearly all actives have a fitted effect of over 50% in size
Method in brief: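 Intracellular ATP loss, read by luciferase luminescence, measures acute cytotoxicity after 24 h compound exposure of lymphoblastoid LYMP2-014 cells (2500/well, 37 C). Concentration-response data fitted to the Hill equation for AC50.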

[14] = Cell Viability - LYMP2-016 (AID 984); further: nearly all actives have a fitted effect of over 55% in size
Method in brief: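 Acute toxicity in a Coriell human lymphoblastoid line is scored as loss of intracellular ATP over 24 h of treatment in complete medium. CellTiter-Glo signal is fitted across concentrations with the Hill equation to give AC50.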

[15] = Cell Viability - LYMP2-018 (AID 985); further: nearly all actives have a fitted effect of over 50% in size
Method in brief: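 Viability read as CellTiter-Glo luminescence (cellular ATP) after 24 hr compound exposure at 37 C of 2500 LYMP2-018 lymphoblastoid cells/well, pre-plated 5 hr. Hill-equation modelling gave AC50.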

[16] = Cell Viability - LYMP2-024 (AID 988); further: nearly all actives have a fitted effect of over 60% in size
Method in brief: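 Cytotoxicity was taken as a decrease in ATP (CellTiter-Glo luminescence) after 24 hr compound exposure at 37 C of LYMP2-024 lymphoblastoid cells, 2500 cells/well. Concentration-response data were fitted to the Hill equation to give AC50.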

[17] = qHTS assay for small molecule activators of the p53 signaling pathway (AID 651743; active means well fitted activation curve with a large enough effect in the signal ratio, not every such curve was filed as active; the % refers to the signal ratio); settings: HCT-116 p53RE-bla, beta-lactamase FRET ratio, 16 h; activation: active compounds read high
Method in brief: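 Following 16 hours of compound exposure at 37 C, HCT-116 cells bearing the p53RE-bla reporter were loaded with LiveBLAzer B/G FRET substrate for 2 hours at room temperature and fluorescence intensity was recorded.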

[18] = qHTS assay for small molecule disruptors of the mitochondrial membrane potential - 1 hr assay (AID 651754; calls by dose curve; further: nearly all actives have a fitted effect of over 35% in size; further: potency means the concentration at half of the fitted maximal effect)
Method in brief: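 Mitochondrial potential in living HepG2 cells after 1 hr compound treatment at 37C was read with Mito-MPS dye added for a further 30 min. Red aggregate and green monomer fluorescence were measured; loss of potential leaves dye as cytoplasmic monomers.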

[19] = Cell Viability - N2a (AID 540); settings: N2a mouse neuroblastoma cell viability; activity change, negative = cytotoxicity: at 92.2 µM (top of the series); further: nearly all actives have a fitted effect of over 45% in size
Method in brief: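 CellTiter-Glo ATP luminescence, read 20 min after reagent at room temperature, reported viability following 40 h compound treatment at 37 °C. N2a mouse neuroblastoma cells seeded 1500/well; Hill equation gave AC50.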

[20] = MultiTox-Fluor Cytotoxicity Assay - LYMP1-002 - Dead Cells (AID 960); further: nearly all actives have a fitted effect of over 60% in size
Method in brief: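 Dead-cell fluorescence (Ex/Em 485/520) after 16 h compound exposure at 37 C of LYMP1-002 lymphoblastoid cells in complete medium; AC50 by Hill equation, with data scaled between DMSO and 15 uM tetraoctylammonium bromide.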

Row | SMILES | outcome [1] | outcome [2] | Potency [3] | outcome [4] | outcome [5] | outcome [6] | outcome [7] | Potency [8] | Potency [9] | Potency [10] | Potency [11] | Potency [12] | Potency [13] | Potency [14] | Potency [15] | Potency [16] | activation [17] | Potency [18] | Potency [19] | Potency [20]
1 | C=CCO | inactive | inactive | inactive | inactive | inactive | inactive | inactive | inactive | inactive | inactive | inactive | inactive | inactive | inactive | inactive | inactive | -1.01% | inactive |  | 
2 | CCCCCOC(=O)c1ccccc1C(=O)OCCCCC | inactive | inactive | inactive | inactive | inactive | inactive | inactive | inactive | inactive | inactive | inactive | inactive | inactive |  | inactive | inactive | -1% and 1.8% | inactive | inactive | 
3 | CCC/C=N/O | inactive |  | inactive | inactive |  | inactive | inactive | inactive | inactive | inactive | inactive |  | inactive | inactive | inactive | inactive | 2.09% | inactive |  | inactive
4 | Oc1ccc(Cl)c(Cl)c1Cl | inactive | inactive | inactive | inactive | inactive |  |  | inactive | inactive |  | inactive | inactive |  | inactive |  | inactive | -0.769% | 42.2 µM (active) |  | inactive
5 | CCCCCCCCCCCCCl |  | inactive | inactive | inactive | inactive | inactive |  | inactive | inactive | inactive |  |  | inactive | inactive | inactive | inactive | -1.06% | inactive |  | inactive
6 | c1ccoc1 | inactive | inactive |  | inactive | inactive | inactive | inactive | inactive | inactive | inactive | inactive |  | inactive | inactive | inactive |  | 1.16% | inactive |  | inactive
7 | CCOC(=O)CC(SP(=O)(OC)OC)C(=O)OCC (stereo not drawn) |  | inactive | inactive | inactive | inactive | inactive | inactive |  | inactive | inactive | inactive | inactive | inactive | inactive | inactive | inactive | -0.7% and -2.82% | inactive | inactive | inactive
8 | CN(C)C(=O)Cl |  | inactive | inactive | inactive | inactive | inactive | inactive | inactive | inactive | inactive | inactive | inactive |  | inactive | inactive | inactive |  | inactive |  | 
9 | ClC(Cl)Br | inactive | inactive | inactive | inactive | inactive | inactive |  | inactive | inactive | inactive | inactive | inactive | inactive | inactive | inactive | inactive |  | inactive | inactive | inactive
10 | N#C/C(N)=C(/N)C#N | inactive | inactive | inactive | inactive | inactive | inactive | inactive | inactive | inactive | inactive |  | inactive | inactive |  | inactive | inactive | 1.55% | inactive | inactive | inactive
11 | Nc1ccc([N+](=O)[O-])cc1[N+](=O)[O-] | inactive | inactive | inactive | inactive |  | inactive | inactive | inactive | inactive | inactive | inactive | inactive |  | inactive | inactive | inactive |  | 18.8 µM (active) |  | inactive
12 | [O-][Cl+]O | inactive | inactive | inactive | inactive | inactive | inactive | inactive |  | inactive | inactive | inactive | inactive |  | inactive |  | inactive | 0.903% | inactive |  | inactive

— PubChem BioAssay (NCATS)
